Reference: PubChem BioAssay AID1159580 (chemical genetic matrix, 2015)
“And” between values parts separate entries of the source, which are not always exact repeats. Equal values may be shown once. Hit rate of the full screen: of about 5,500 compounds, about 2,000 (36%) were called active. Inconclusive results (about 18%) are left out. No stated cut-off is given here; in the data, active means normalized growth mostly below about 0.91 (no sharp cut-off); inconclusive means no clear call, values can overlap the other calls; inactive means mostly above about 0.92. This is one part of the list.

Assay: chemical genetic growth profiling, strain panel (AID 1159580);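 further: tested at 20 µM; growth read once vehicle control cultures reached saturation at 30 °C; 1 = growth at the plate median or of vehicle wells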
Settings: growth OD

Measured: normalized growth

NCCc1ccc(O)c(O)c1
inactive: S. cerevisiae deletion strains, locus YJL187C, strain SWE1 (second series), stronger effect = lower value 0.965 | S. cerevisiae deletion strains, locus YJR043C, strain POL32, stronger effect = lower value 1.03 | S. cerevisiae deletion strains, locus YJR066W, strain TOR1, stronger effect = lower value 0.958 and 0.96 | S. cerevisiae deletion strains, locus YJR075W, strain HOC1, stronger effect = lower value 0.98 and 0.981 | S. cerevisiae deletion strains, locus YKL009W, strain mrt4, stronger effect = lower value 0.964 | S. cerevisiae deletion strains, locus YKL068W, stronger effect = lower value 0.981 | S. cerevisiae deletion strains, locus YKL085W, strain MDH1 (second series), stronger effect = lower value 0.994 | S. cerevisiae deletion strains, locus YKL085W, strain MDH1, stronger effect = lower value 0.994 | S. cerevisiae deletion strains, locus YKL160W, strain elf1, stronger effect = lower value 1 | S. cerevisiae deletion strains, locus YKR001C, strain vps1, stronger effect = lower value 0.995 | S. cerevisiae deletion strains, locus YKR026C, strain gcn3, stronger effect = lower value 1 | S. cerevisiae deletion strains, locus YKR091W, strain srl3, stronger effect = lower value 1.01 | S. cerevisiae deletion strains, locus YLL001W, strain dnm1, stronger effect = lower value 0.983 | S. cerevisiae deletion strains, locus YLL026W, stronger effect = lower value 1 | S. cerevisiae deletion strains, locus YLL041C, strain sdh2, stronger effect = lower value 0.991 | S. cerevisiae deletion strains, locus YLR027C, strain aat2, stronger effect = lower value 1.01 | S. cerevisiae deletion strains, locus YLR039C, strain RIC1, stronger effect = lower value 0.99 | S. cerevisiae deletion strains, locus YLR058C, strain SHM2, stronger effect = lower value 0.985 | S. cerevisiae deletion strains, locus YLR102C, strain apc9, stronger effect = lower value 0.992 | S. cerevisiae deletion strains, locus YLR113W, strain HOG1, stronger effect = lower value 1.07 and 1.04 | S. cerevisiae deletion strains, locus YLR221C, strain rsa3, stronger effect = lower value 0.982 | S. cerevisiae deletion strains, locus YLR258W, strain gsy2, stronger effect = lower value 1 | S. cerevisiae deletion strains, locus YLR262C, strain YPT6 (second series), stronger effect = lower value 0.998 | S. cerevisiae deletion strains, locus YLR262C, strain YPT6, stronger effect = lower value 0.969 | S. cerevisiae deletion strains, locus YLR268W, strain sec22, stronger effect = lower value 1.01 | S. cerevisiae deletion strains, locus YLR320W, strain mms22, stronger effect = lower value 1 | S. cerevisiae deletion strains, locus YLR330W, strain CHS5, stronger effect = lower value 0.998 | S. cerevisiae deletion strains, locus YLR342W, strain FKS1 (second series), stronger effect = lower value 0.981 | S. cerevisiae deletion strains, locus YLR342W, strain FKS1, stronger effect = lower value 0.999 | S. cerevisiae deletion strains, locus YLR357W, strain rsc2, stronger effect = lower value 0.985 | S. cerevisiae deletion strains, locus YLR370C, strain arc18, stronger effect = lower value 1.01 | S. cerevisiae deletion strains, locus YLR371W, strain rom2, stronger effect = lower value 0.992 | S. cerevisiae deletion strains, locus YLR384C, strain iki3, stronger effect = lower value 0.99 | S. cerevisiae deletion strains, locus YLR418C, strain cdc73, stronger effect = lower value 0.999 | S. cerevisiae deletion strains, locus YML016C, strain PPZ1, stronger effect = lower value 0.991 | S. cerevisiae deletion strains, locus YML032C, strain rad52, stronger effect = lower value 1.01 | S. cerevisiae deletion strains, locus YML120C, strain ndi1, stronger effect = lower value 1.01 | S. cerevisiae deletion strains, locus YML124C, strain tub3, stronger effect = lower value 1 | S. cerevisiae deletion strains, locus YMR058W, strain fet3, stronger effect = lower value 1.02 | S. cerevisiae deletion strains, locus YMR078C, strain ctf18, stronger effect = lower value 0.991 | S. cerevisiae deletion strains, locus YMR125W, strain sto1, stronger effect = lower value 1.01 | S. cerevisiae deletion strains, locus YMR129W, stronger effect = lower value 1.01 | S. cerevisiae deletion strains, locus YMR205C, strain PFK2, stronger effect = lower value 1.03 | S. cerevisiae deletion strains, locus YMR223W, strain ubp8, stronger effect = lower value 0.972 | S. cerevisiae deletion strains, locus YMR231W, strain pep5, stronger effect = lower value 1.01 | S. cerevisiae deletion strains, locus YMR307W, strain GAS1, stronger effect = lower value 1.03 | S. cerevisiae deletion strains, locus YNL067W, strain RPL9B, stronger effect = lower value 0.968 | S. cerevisiae deletion strains, locus YNL071W, strain lat1, stronger effect = lower value 1 | S. cerevisiae deletion strains, locus YNL153C, strain GIM3, stronger effect = lower value 0.973 and 0.99 | S. cerevisiae deletion strains, locus YNL175C, strain NOP13, stronger effect = lower value 1 | S. cerevisiae deletion strains, locus YNL183C, strain NPR1, stronger effect = lower value 1 and 0.946 | S. cerevisiae deletion strains, locus YNL197C, strain WHI3, stronger effect = lower value 0.993 | S. cerevisiae deletion strains, locus YNL209W, strain ssb2, stronger effect = lower value 1 | S. cerevisiae deletion strains, locus YNL224C, strain SQS1, stronger effect = lower value 1 | S. cerevisiae deletion strains, locus YNL233W, strain BNI4, stronger effect = lower value 0.984 | S. cerevisiae deletion strains, locus YNL248C, strain rpa49, stronger effect = lower value 0.985 | S. cerevisiae deletion strains, locus YNL250W, strain rad50, stronger effect = lower value 1 | S. cerevisiae deletion strains, locus YNL271C, strain bni1, stronger effect = lower value 0.991 | S. cerevisiae deletion strains, locus YNL298W, strain CLA4, stronger effect = lower value 1 | S. cerevisiae deletion strains, locus YNL307C, strain MCK1, stronger effect = lower value 1 | S. cerevisiae deletion strains, locus YNL322C, strain KRE1 (second series), stronger effect = lower value 0.99 | S. cerevisiae deletion strains, locus YNR049C, strain mso1, stronger effect = lower value 1.01 | S. cerevisiae deletion strains, locus YNR052C, strain pop2, stronger effect = lower value 1.01 | S. cerevisiae deletion strains, locus YOL012C, strain htz1 0.769 | S. cerevisiae deletion strains, locus YOL147C, strain pex11, stronger effect = lower value 0.998 | S. cerevisiae deletion strains, locus YOR001W, strain rrp6, stronger effect = lower value 0.997 | S. cerevisiae deletion strains, locus YOR061W, strain CKA2, stronger effect = lower value 0.993 | S. cerevisiae deletion strains, locus YOR069W, strain VPS5, stronger effect = lower value 0.998 | S. cerevisiae deletion strains, locus YOR080W, strain dia2, stronger effect = lower value 1.01 | S. cerevisiae deletion strains, locus YOR083W, strain WHI5 (second series), stronger effect = lower value 0.984 | S. cerevisiae deletion strains, locus YOR083W, strain WHI5, stronger effect = lower value 1.01 | S. cerevisiae deletion strains, locus YOR106W, strain vam3, stronger effect = lower value 0.981 | S. cerevisiae deletion strains, locus YOR136W, strain idh2, stronger effect = lower value 0.999 | S. cerevisiae deletion strains, locus YOR144C, strain elg1, stronger effect = lower value 0.997 | S. cerevisiae deletion strains, locus YOR184W, strain ser1, stronger effect = lower value 0.995 | S. cerevisiae deletion strains, locus YOR231W, strain MKK1, stronger effect = lower value 1.07 and 1.04 | S. cerevisiae deletion strains, locus YOR265W, strain rbl2, stronger effect = lower value 1.01 | S. cerevisiae deletion strains, locus YOR270C, strain vph1, stronger effect = lower value 1.06 | S. cerevisiae deletion strains, locus YOR290C, strain snf2, stronger effect = lower value 1.01 | S. cerevisiae deletion strains, locus YOR316C, strain cot1, stronger effect = lower value 0.993 | S. cerevisiae deletion strains, locus YPL051W, strain arl3, stronger effect = lower value 0.974 | S. cerevisiae deletion strains, locus YPL055C, strain LGE1, stronger effect = lower value 0.974 | S. cerevisiae deletion strains, locus YPL078C, strain atp4, stronger effect = lower value 1.02 | S. cerevisiae deletion strains, locus YPL106C, strain sse1, stronger effect = lower value 0.968 | S. cerevisiae deletion strains, locus YPL240C, strain hsp82, stronger effect = lower value 1.01 | S. cerevisiae deletion strains, locus YPL256C, strain CLN2, stronger effect = lower value 1.03 and 1.04 | S. cerevisiae deletion strains, locus YPR119W, strain clb2, stronger effect = lower value 0.995 | S. cerevisiae deletion strains, locus YPR141C, strain kar3, stronger effect = lower value 0.969 | S. cerevisiae deletion strains, locus YPR163C, strain tif3, stronger effect = lower value 0.997 | S. cerevisiae deletion strains, locus YPR167C, strain met16, stronger effect = lower value 0.999 | S. cerevisiae deletion strains, strain wtn01, stronger effect = lower value 0.994 | S. cerevisiae strains, strain wild type, stronger effect = lower value 0.993
